Among the data in PubChem BioAssay (NCI) are growth values, retold here.

About 83,000 compounds went through this panel and 20% of them were active in at least one assay; those are over-represented in the sample as a whole.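 Single-concentration screen, 48 h exposure, 96-well plates. Endpoint: percent growth. Below 10 = active.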 Calls of active or inactive are those of the source.

The test system of this experiment is A498 renal. Put plainly: NCI-60 one-dose screen, 48 h (100 = growth as untreated, 0 = no growth, -100 = all killed). The settings on record: 10 µM unless noted. On the procedure:
Growth inhibition of the A498 human tumor cell line is measured as a screen for anti-cancer activity. Cells are grown in 96 well plates and exposed to the test compound for 48 hours. Compounds are tested at a single concentration, which is 10^-5 M for most compounds. The reported endpoint is percent growth (GI% or GIPRCNT), where numbers from 0 - 100% represent growth inhibition, and numbers from -100% - 0 represent cell death. For example, a value of 40 represents 60% growth inhibition. A value of 0 means no net growth occurred over the course of the experiment. A value of -40 indicates 40% of cells at the beginning of the experiment died by the end of the experiment. A value of -100 means all cells are dead at the end of the experiment.
NCI-60 Human Tumor Cell Lines Screen was performed using the standard one-dose NCI protocol, which is described in more detail at https://dtp.cancer.gov/discovery_development/nci-60/default.htm.
Compounds with GIPRCNT values below 10 were considered active. Activity score was based on GIPRCNT using the following formula: […]
Score is 0 for GIPRCNT values of 100 or above, 50 for GIPRCNT values of 0, and 100 for GIPRCNT values of -100.
As to `O=C(CCl)N(C1CCCCC1)C1CCCCC1`, the growth was 91.7% (inactive).

Take `COc1ccc(-c2nc3sc(-c4cc(OC)c(OC)c(OC)c4)nn3c2/C=C2/C(=O)Nc3ccc(F)cc32)cc1`: the growth was 96.7% (inactive).

In the case of `COc1ccc(-c2cnoc2-c2ccc(OC)cc2O)cc1`, the growth is 7.36% (active).

Take `Fc1ccc(Nc2nc(NCCNc3ccnc4cc(Cl)ccc34)nc(N3CCOCC3)n2)cc1`: the growth is 8.73% (active).

Turning to `COc1ccc(OC)c(C2OC(c3ccc4ccccc4c3O)=NN2C(C)=O)c1` (stereo not given), the growth was 37.4% (inactive).

Take `O=C(Nc1cccc(-n2cc(-c3ccncc3)c(-c3ccc(Cl)c(O)c3)n2)c1)Nc1cccc(C(F)(F)F)c1`: the growth was 17.7% (inactive).

For `O=C1Nc2ccc(Cl)cc2C12Nc1cc(Cl)ccc1S2` (stereo not given), the growth was 118% (inactive).

On to `CN(C)c1ncnc2c1ccn2C1OC(CO)C(O)C1O` (stereo not given), for which the growth was 68% (inactive).

Turning to `COc1ccc(Nc2[nH]n3c(=O)cc(C)nc3c2C(N)=O)c(OC)c1`, the growth is 86.1% (inactive).

Consider `CCOC(=O)c1cn2c3c(cccc3c1=O)C(=O)/C(=C/c1cccc(Cl)c1Cl)C2`, for which the growth was 99.1% (inactive).

With `CCOC(=O)c1ccc2c(c1)c1c(C)c3cccnc3c(C)c1n2C`, the growth is 83.4% (inactive).

Turning to `O=C(O)C1CCCCN1c1nc(Cl)nc(Cl)n1` (stereo not given), the growth was 90% (inactive).

In the case of `CC1=NC2=CC=CC3=NC(C(Cl)(Cl)Cl)=NC(=N1)N23`, the growth is 81.9% (inactive).

For the molecule `COc1ccc(C(=O)N2NC(=O)/C(=C/c3cn(-c4ccccc4)nc3-c3ccccc3)N=C2c2ccccc2)cc1`, the growth was 77.6% (inactive).

As for `COc1ccc(S(=O)(=O)Nc2cc(/C=C\c3cc(OC)c(OC)c(OC)c3)cc(OC)c2OC)cc1`, the growth is -11.5% (active).

Turning to `NC(=N\N=C/c1ccc(O)cc1)/C(N)=N\N=C/c1ccc(O)cc1`, the growth was 84.5% (inactive).

Regarding `COc1ccc(C2CC(c3ccc(OC)cc3OC)=NN2c2ccc(S(N)(=O)=O)cc2)cc1` (stereo not given), the growth is 102% (inactive).

As to `O=c1[nH]c(-c2ccccc2)nc(CN2CCCCC2)c1O`, the growth is 111% (inactive).

On to `CCCCCCCCCCCCCCCCCCNC(=O)[C@H]1CSC(c2ccc(OC)cc2O)N1` (stereo not given in full), for which the growth is 81.3% (inactive).

For the molecule `O=[N+]([O-])c1ccc(OCCCOc2ccccc2)cc1`, the growth is 102% (inactive).

`CCOC(=O)C1C(=O)C=C(c2ccc(OC)cc2)CC1c1sc(N(C)Cc2ccccc2)nc1Cl` (stereo not given): the growth is 93.6% (inactive).

As for `c1coc(CNc2ccnc(Nc3ccc(OCCN4CCCCC4)cc3)n2)c1`, the growth is 59.8% (inactive).

Take `CCCCCCCCCCCCNC(=O)[C@H]1CSC(c2cc(Br)cs2)N1` (stereo not given in full): the growth is 76.8% (inactive).

As to `COc1ccc(N=Cc2c(O)ccc3c2oc2cc(Cl)c(O)c(Cl)c23)cc1`, the growth is 107% (inactive).

For the molecule `CC(C)(C)n1cc(-c2ccnc(NCCCNS(=O)(=O)c3ccccc3)c2)c(-c2cccc(O)c2)n1`, the growth is 40.2% (inactive).

Regarding `COc1cccc(CC(C)=C(c2ccc(OCCN(C)C)cc2)c2ccc(OCCN(C)C)cc2)c1`, the growth is 76.8% (inactive).

As for `CCN(CC)CCC(CNc1c2ccc(Cl)cc2nc2ccc(OC)cc12)c1ccccc1` (stereo not given), the growth is 88.8% (inactive).

`CC(C)OC(=O)N1CCOCC1`: the growth was 90.3% (inactive).

As to `C/C=C(\C)C(C(=O)NC1CCCCC1)N(C(=O)C1CCc2cc(F)ccc2O1)c1ccc(Cl)cc1` (stereo not given), the growth is 109% (inactive).

As to `Cc1cc(N)n(S(=O)(=O)c2oc(-c3ccccc3)nc2C#N)n1`, the growth was 128% (inactive).

Consider `COC(=O)c1nc(-c2ccccc2)oc1S(=O)(=O)N1CCN(c2cccc(Cl)c2)CC1`, for which the growth was 111% (inactive).

`CC(C)(C)N1CCC1C(N)=O` (stereo not given): the growth is 136% (inactive).

Take `COc1cc(/C=C/C(=O)c2ccc(Nc3ncnc4cc(OC)c(OC)cc34)cc2)cc(OC)c1`: the growth was 95.8% (inactive).

`COc1ccc(Nc2nn3c(-c4ccccc4)cc(-c4ccccc4)nc3c2C(N)=O)c(OC)c1`: the growth is 70.5% (inactive).

`COc1cc(-c2nn(-c3cccc(NC(=O)Nc4ccc(Cl)c(C(F)(F)F)c4)c3)cc2-c2ccncc2)ccc1Cl`: the growth was -6.71% (active).

`Cn1c(=O)c2[nH]c(C3CC=CCC3)nc2n(C)c1=O` (stereo not given): the growth is 105% (inactive).

Regarding `COc1ccc(-c2cc3c(OC)c(OC)c(OC)cc3oc2=O)cc1`, the growth is 34.2% (inactive).

`C=C1CCC2C3(C)COC(c4c(OC)cccc4OC)OC3CCC2(C)C1C/C=C1/C(=O)OCC1O` (stereo not given): the growth was 102% (inactive).

For the molecule `COc1ccc(S(=O)(=O)NCCCNc2nccc(-c3c(-c4cccc([N+](=O)[O-])c4)nc4sccn34)n2)cc1`, the growth was 46.2% (inactive).

`CN1C=CN(Cc2ccc(-c3ccccn3)nc2)[CH-]1.CN1C=CN(Cc2ccc(-c3ccccn3)nc2)[CH-]1.[Au+3]`: the growth is 42.9% (inactive).
